Assay results reported in PubChem BioAssay AID1159580 (chemical genetic matrix, 2015).
Among all 5,500 compounds or so, about 2,000 (36%) were called active. About 18% were inconclusive and are not listed. No stated cut-off is given here; in the data, active means normalized growth mostly below about 0.91 (no sharp cut-off); inconclusive means no clear call, values can overlap the other calls; inactive means mostly above about 0.92. The list shows a part of the results.

Test: chemical genetic growth profiling, strain panel (AID 1159580);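 further: tested at 20 µM; growth read once vehicle control cultures reached saturation at 30 °C; 1 = growth at the plate median or of vehicle wells; lower values mean less growth of the strain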
Conditions: S. cerevisiae deletion strains, growth OD

Measured: normalized growth

Cc1csc(NC(=O)Nc2ccc(C(F)(F)F)cc2)c1
inactive: locus YAR019C, strain CDC15, active compounds read low 0.971 | locus YBL105C, strain PKC1, active compounds read low 0.98 | locus YBR135W, strain CKS1, active compounds read low 0.963 | locus YBR136W, strain MEC1, active compounds read low 0.98 | locus YBR160W, strain CDC28, active compounds read low 0.975 | locus YDL017W, strain CDC7, active compounds read low 0.977 | locus YDL028C, strain MPS1, active compounds read low 0.981 | locus YDL101C, strain DUN1, active compounds read low 1.02 | locus YDL108W, strain KIN28, active compounds read low 0.973 | locus YDL132W, strain cdc53, active compounds read low 0.97 | locus YDL214C, strain PRR2, active compounds read low 0.783 | locus YDR052C, strain DBF4, active compounds read low 0.989 | locus YDR054C, strain cdc34, active compounds read low 0.95 | locus YDR226W, strain ADK1, active compounds read low 0.975 | locus YDR477W, strain SNF1, active compounds read low 0.804 | locus YER123W, strain YCK3, active compounds read low 0.735 | locus YER133W, strain GLC7, active compounds read low 0.848 | locus YFL009W, strain cdc4, active compounds read low 0.97 | locus YFL029C, strain CAK1, active compounds read low 0.958 | locus YFR003C, strain YPI1, active compounds read low 0.972 | locus YFR019W, strain FAB1, active compounds read low 0.801 | locus YFR028C, strain CDC14, active compounds read low 0.951 | locus YGR040W, strain KSS1, active compounds read low 0.848 | locus YGR052W, strain FMP48, active compounds read low 0.946 | locus YGR092W, strain DBF2, active compounds read low 0.781 | locus YHR030C, strain SLT2, active compounds read low 0.891 | locus YHR079C, strain IRE1, active compounds read low 0.876 | locus YHR082C, strain KSP1, active compounds read low 0.893 | locus YIL147C, strain SLN1, active compounds read low 0.978 | locus YJL095W, strain BCK1, active compounds read low 0.896 | locus YJL128C, strain PBS2, active compounds read low 0.932 | locus YJL157C, strain FAR1, active compounds read low 0.718 | locus YJR016C, strain ILV3, active compounds read low 0.978 | locus YJR066W, strain TOR1 (second series), active compounds read low 0.848 | locus YJR066W, strain TOR1, active compounds read low 0.935 | locus YKL048C, strain ELM1, active compounds read low 0.928 | locus YKL067W, strain YNK1, active compounds read low 0.805 | locus YKL101W, strain HSL1, active compounds read low 0.821 | locus YKL193C, strain SDS22, active compounds read low 0.969 | locus YKL203C, strain TOR2, active compounds read low 0.907 | locus YLR403W, strain SFP1, active compounds read low 0.704 | locus YML070W, strain DAK1, active compounds read low 0.755 | locus YMR001C, strain CDC5, active compounds read low 0.966 | locus YMR205C, strain PFK2 (second series), active compounds read low 0.832 | locus YMR277W, strain FCP1, active compounds read low 0.965 | locus YNL006W, strain LST8, active compounds read low 0.99 | locus YNL020C, strain ARK1, active compounds read low 0.753 | locus YNL161W, strain CBK1, active compounds read low 0.982 | locus YNL183C, strain NPR1, active compounds read low 0.878 | locus YNL207W, strain RIO2, active compounds read low 0.965 | locus YNL222W, strain SSU72, active compounds read low 0.967 | locus YNL307C, strain MCK1 (second series), active compounds read low 0.708 | locus YOL078W, strain AVO1, active compounds read low 0.964 | locus YOL136C, strain PFK27, active compounds read low 0.739 | locus YOR061W, strain CKA2, active compounds read low 0.714 | locus YOR119C, strain RIO1, active compounds read low 0.928 | locus YOR231W, strain MKK1, active compounds read low 0.864 | locus YOR329C, strain SCD5, active compounds read low 0.978 | locus YPL031C, strain PHO85, active compounds read low 0.773 | locus YPL153C, strain RAD53, active compounds read low 0.868 | locus YPL204W, strain HRR25, active compounds read low 0.902 | locus YPL209C, strain IPL1, active compounds read low 0.958 | locus YPR025C, strain CCL1, active compounds read low 0.963 | locus YPR106W, strain ISR1, active compounds read low 0.971 | locus YPR111W, strain DBF20, active compounds read low 0.966 | strain NNK1, active compounds read low 0.971 | strain TSCII, active compounds read low 0.968
active: locus YHR205W, strain SCH9, active compounds read low 0.453 | locus YLR113W, strain HOG1, active compounds read low 0.803 | locus YLR133W, strain CKI1, active compounds read low 0.675 | locus YPL256C, strain CLN2, active compounds read low 0.857
